PubChem BioAssay (Tox21)
Results filed as inconclusive are left out. Active and inactive are the calls of the source. Unless noted, the call rests on the fitted dose curve; in most records, active means well fitted curve in the direction sought with a large enough effect in the repeat runs; inconclusive means weak or mixed curves; inactive means no such curve, though single readings can be large; an effect the other way counts as inactive or inconclusive.

Assays:
[1] = molecular target: Thyrotropin receptor (Homo sapiens) (UniProt P16473); assay: qHTS assay to identify small molecule agonists of the thyroid stimulating hormone receptor (TSHR) signaling pathway (AID 1224843; calls by dose curve; further: nearly all actives have a fitted effect of over 45% in size)
Thyrotropin receptor (Homo sapiens), sequence (P16473 whole entry, looked up): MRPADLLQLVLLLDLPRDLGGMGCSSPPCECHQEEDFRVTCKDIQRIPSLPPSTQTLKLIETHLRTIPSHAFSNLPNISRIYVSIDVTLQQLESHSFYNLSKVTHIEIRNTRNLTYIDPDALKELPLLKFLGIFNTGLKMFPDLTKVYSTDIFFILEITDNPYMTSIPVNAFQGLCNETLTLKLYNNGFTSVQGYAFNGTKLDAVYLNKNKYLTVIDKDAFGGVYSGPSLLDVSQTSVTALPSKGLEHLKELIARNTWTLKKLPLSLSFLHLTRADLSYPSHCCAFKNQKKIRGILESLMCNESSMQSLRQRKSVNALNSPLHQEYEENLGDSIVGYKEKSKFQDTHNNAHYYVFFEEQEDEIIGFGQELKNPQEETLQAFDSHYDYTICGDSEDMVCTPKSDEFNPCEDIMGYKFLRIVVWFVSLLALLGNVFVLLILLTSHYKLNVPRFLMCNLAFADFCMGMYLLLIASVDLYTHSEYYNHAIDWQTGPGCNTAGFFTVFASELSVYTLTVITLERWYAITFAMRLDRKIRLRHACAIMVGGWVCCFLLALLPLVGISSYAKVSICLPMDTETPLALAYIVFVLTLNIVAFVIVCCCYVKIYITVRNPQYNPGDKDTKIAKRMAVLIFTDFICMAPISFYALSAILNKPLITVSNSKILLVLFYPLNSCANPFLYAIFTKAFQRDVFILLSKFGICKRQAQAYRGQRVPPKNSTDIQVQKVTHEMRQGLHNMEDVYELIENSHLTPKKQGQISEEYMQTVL
In short: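 HEK293/TSHR, 800 cells/well; cpd 30 min RT; add cAMP-d2 + anti-cAMP-cryptate, 1 h RT; fluorescence read on plate reader. 15-pt titration, n=3.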

[2] = qHTS assay to identify small molecule agonists of the hypoxia (HIF-1) signaling pathway - cell viability counter screen (AID 1224844; calls by dose curve; further: nearly all actives have a fitted effect of over 50% in size)
In short: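 Cytotoxicity measured by CellTiter-Glo ATP luminescence in the wells also read for beta-lactamase signal. Cells were HRE-bla ME-180 (2,000/well, 0.5% dialyzed FBS), exposed to compounds for 17 h at 37C.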

[3] = qHTS assay to identify small molecule agonists of H2AX (AID 1224845; active means well fitted activation curve with a large enough effect in the signal ratio in the repeat runs, not every such curve was filed as active; the % refers to the signal ratio)
In short: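 Wild-type CHO-K1 cells, plated overnight, exposed 3hr at 37C to 15 concentrations (0.76% DMSO final). Lysed, then HTRF anti-pH2AX (S139) cryptate and anti-H2AX-d2 antibodies, 24 hr room temperature; 665/620 nm emission read.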

[4] = qHTS assay to identify small molecule agonists of the hypoxia (HIF-1) signaling pathway (AID 1224846; active means well fitted activation curve with a large enough effect in the signal ratio in the repeat runs, not every such curve was filed as active; the % refers to the signal ratio)
In short: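 Compounds added to ME-180 cells carrying hypoxia-response-element beta-lactamase reporter (0.5% dialyzed FBS, 5 h preplating), 17 h at 37C; agonist activity detected by CCF4-AM B/G FRET read-out.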

[5] = qHTS assay to identify small molecule agonists of H2AX - cell viability counter screen (AID 1224847; calls by dose curve; further: top concentration of the series differs between compounds; nearly all actives have a fitted effect of over 30% in size)
In short: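 Viability of CHO-K1 (wild type) cells after 3 hr compound exposure was measured by CellTiter-Glo luminescence.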

[6] = qHTS assay to identify small molecule antagonists of the estrogen related receptor (ERR) signaling pathway from Tox21 library (AID 1224848); further: nearly all actives have a fitted effect of over 50% in size
In short: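 Compounds dissolved in DMSO are pin-transferred onto ERR reporter cells (2,000 per well) that have settled for 6 h at 37 C. Plates then incubate 18 h at 37 C before ONE-Glo luciferase reagent and a luminescence read 30 min later.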

[7] = qHTS assay to identify small molecule agonists of the estrogen related receptor (ERR) signaling pathway from Tox21 library (AID 1224849; calls by dose curve; further: nearly all actives have a fitted effect of over 15% in size); conditions: ERR reporter cell line, ONE-Glo luciferase, 18 h; at 92.4 µM (top of the series) unless noted
In short: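 Luminescent agonist read-out (One-Glo, 30-minute room-temperature incubation) following 18-hour compound treatment at 37 C of the ERR cell line, which had been plated 6 hours before dosing.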

[8] = qHTS RealTime-Glo MT Cell Viability Assay in HepG2 cells - 24 hour (AID 1224867); further: nearly all actives have a fitted effect of over 50% in size
In short: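 Luminescence read-out: viable HepG2 cells reduce a prosubstrate to a NanoLuc substrate, giving a signal proportional to live cell number. Reads taken at 0, 8, 16, 24, 32 and 40 h of compound exposure at 37 C.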

[9] = qHTS RealTime-Glo MT Cell Viability Assay in HEK293 cells - 32 hour (AID 1224868); further: top concentration of the series differs between compounds; nearly all actives have a fitted effect of over 50% in size
In short: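 Nonlytic real-time viability readout: viable cells convert prosubstrate to NanoLuc substrate, giving luminescence proportional to live cell number. HEK293, 600 cells/well, compound added after 5 h, continuous culture at 37 C.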

[10] = A CellTox Green Cytotoxicity Assay to monitor cytotoxicity in HEK293 cells - 0 hour (AID 1224869); further: nearly all actives have a fitted effect of over 50% in size
In short: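 Fluorescence from a DNA-binding dye excluded by viable cells was measured repeatedly in the same HEK293 wells (600 cells/well) during continuous compound exposure at 37 C. Each assay gives one read point: 0, 8, 16, 24, 32 or 40 h.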
On the % scale 0 is the no-effect control and ±100 the full control effect.

CC(C)c1cc2c(cc1S(=O)(=O)O)[C@@]1(C)CCC[C@@](C)(C(=O)O)[C@@H]1CC2
inactive: Potency [1] | Potency [2] | outcome [3] | outcome [4] | Potency [5] | Potency [6] | activity change, positive = activation [7] 5.5% [at 42.5 µM] | Potency [8] | Potency [9] | Potency [10]

CO/N=C(/C(=O)N[C@@H]1C(=O)N2C(C(=O)OCOC(=O)C(C)(C)C)=C(C)CS[C@H]12)c1csc(N)n1
inactive: Potency [1] | Potency [2] | outcome [3] | outcome [4] | Potency [5] | Potency [6] | activity change, positive = activation [7] 4.91% [at 42.5 µM] | Potency [8] | Potency [9] | Potency [10]

CC(C)NCCCC1(C(N)=O)c2ccccc2-c2ccccc21
inactive: Potency [1] | Potency [2] | outcome [3] | outcome [4] | Potency [5] | Potency [6] | activity change, positive = activation [7] 9.55% [at 42.5 µM] | Potency [8] | Potency [9] | Potency [10]

CC(=O)OCC(=O)[C@@]1(O)CCC2C3CCC4=CC(=O)CC[C@]4(C)C3[C@@H](O)C[C@@]21C (stereo not given in full)
inactive: Potency [1] | Potency [2] | outcome [3] | outcome [4] | Potency [5] | Potency [6] | activity change, positive = activation [7] -12.1% [at 42.5 µM] | Potency [8] | Potency [9] | Potency [10]

CCCC(=O)O[C@]1(C(=O)CO)CC[C@H]2[C@@H]3CCC4=CC(=O)CC[C@]4(C)[C@H]3[C@@H](O)C[C@@]21C
inactive: Potency [1] | Potency [2] | outcome [3] | outcome [4] | Potency [5] | Potency [6] | activity change, positive = activation [7] -12.3% [at 42.5 µM] | Potency [8] | Potency [9] | Potency [10]

CCOC(C)(C)C
inactive: Potency [1] | Potency [2] | outcome [3] | outcome [4] | Potency [5] | Potency [6] | activity change, positive = activation [7] 3.27% | Potency [8] | Potency [9] | Potency [10]

CCC=O
inactive: Potency [1] | Potency [2] | outcome [3] | outcome [4] | Potency [5] | Potency [6] | activity change, positive = activation [7] 0.85% | Potency [8] | Potency [9] | Potency [10]

COC(=O)NN
inactive: Potency [1] | Potency [2] | outcome [3] | outcome [4] | Potency [5] | Potency [6] | activity change, positive = activation [7] -24.9% | Potency [8] | Potency [9] | Potency [10]

CCCCCCCCCCCCN(CCCCCCCCCCCC)CCCCCCCCCCCC
inactive: Potency [1] | Potency [2] | outcome [3] | outcome [4] | Potency [5] | Potency [6] | activity change, positive = activation [7] 5.6% | Potency [8] | Potency [9] | Potency [10]

CCc1nccnc1CC
inactive: Potency [1] | activity change, negative = cytotoxicity [2] 5.25% [at 15.8 µM] | outcome [3] | activation [4] 0.257% [at 15.8 µM] | Potency [5] | activity, negative = inhibition [6] 3.93% [at 19 µM] | activity change, positive = activation [7] 2.61% [at 19 µM] | activity change, negative = cytotoxicity [8] -0.21% [at 15.8 µM] | activity change, negative = cytotoxic [9] 3.89% [at 15.8 µM] | cytotoxicity [10] -0.912% [at 15.8 µM]

CC/C=C\CCOC(C)=O
inactive: Potency [1] | Potency [2] | outcome [3] | outcome [4] | Potency [5] | Potency [6] | activity change, positive = activation [7] 8.11% | Potency [8] | Potency [9] | Potency [10]

C=C(C)CS(=O)(=O)O
inactive: Potency [1] | Potency [2] | outcome [3] | outcome [4] | Potency [5] | Potency [6] | activity change, positive = activation [7] 0.527% | Potency [8] | Potency [9] | Potency [10]

CCCN1CCCC[C@H]1C(=O)Nc1c(C)cccc1C
inactive: Potency [1] | Potency [2] | outcome [3] | outcome [4] | Potency [5] | Potency [6] | activity change, positive = activation [7] 6.18% [at 42.5 µM] | Potency [8] | Potency [9] | Potency [10]

CCCCC(CC)COC(=O)c1ccccc1O (stereo not given)
inactive: Potency [1] | Potency [2] | outcome [3] | outcome [4] | Potency [5] | Potency [6] | activity change, positive = activation [7] 5.6% [at 42.5 µM] | Potency [8] | Potency [9] | Potency [10]

CCc1ccc(O)c(OC)c1
inactive: Potency [1] | Potency [2] | outcome [3] | outcome [4] | Potency [5] | Potency [6] | activity change, positive = activation [7] 4.86% | Potency [8] | Potency [9] | Potency [10]

Cc1ccc(Cl)cc1Cl
inactive: Potency [1] | Potency [2] | outcome [3] | outcome [4] | Potency [5] | Potency [6] | activity change, positive = activation [7] -0.115% | Potency [8] | Potency [9] | Potency [10]

C/C=C(\C)C#N
inactive: Potency [1] | Potency [2] | outcome [3] | outcome [4] | Potency [5] | Potency [6] | activity change, positive = activation [7] 0.294% | Potency [8] | Potency [9] | Potency [10]

O=C(c1ccccc1)C1CCCCC1
inactive: Potency [1] | Potency [2] | outcome [3] | outcome [4] | Potency [5] | Potency [6] | activity change, positive = activation [7] 3.6% | Potency [8] | Potency [9] | Potency [10]

CCCCNC(=O)NCCCC
inactive: Potency [1] | Potency [2] | outcome [3] | outcome [4] | Potency [5] | Potency [6] | activity change, positive = activation [7] 12.5% | Potency [8] | Potency [9] | Potency [10]

CN1C(=O)N(C)C(O)C1O (stereo not given)
inactive: Potency [1] | Potency [2] | outcome [3] | outcome [4] | Potency [5] | Potency [6] | activity change, positive = activation [7] 0.239% | Potency [8] | Potency [9] | Potency [10]

C1OCOCO1
inactive: Potency [1] | Potency [2] | outcome [3] | outcome [4] | Potency [5] | Potency [6] | activity change, positive = activation [7] 6.76% | Potency [8] | Potency [9] | Potency [10]
